Records with an inconclusive call do not appear. Calls of active or inactive are those of the source. Calls come from the whole dose curve; as a rule, active = well fitted inhibition curve with a large enough effect; inconclusive = small, poorly fitted or top-dose-only effect, or effect the other way; inactive = flat fitted curve, though single readings scatter.
molecular target: Ubiquitin carboxyl-terminal hydrolase 2 (Homo sapiens) (UniProt O75604); test: Confirmation Assay for Inhibitors of Ubiquitin-specific Protease USP2a Using CHOP2 as the Reporter; conditions: USP2 core, Ub-CHOP2 coupled reporter fluorescence; series mostly up to 38.3 µM; activity change, negative = inhibition: at the top concentration; note: nearly all actives have a fitted effect of over 55% in size;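 for activity change, negative = inhibition: plate controls were DMSO wells for no effect and full inhibition by NEM control for full effect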
Summary of the method: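 USP2 core (10 nM final) was preincubated with compound for 30 min at RT in Tris-HCl pH 8.0, CaCl2, beta-mercaptoethanol, CHAPS. Ub-CHOP2 and reporter substrate (25 nM final each) were added, and fluorescence (Ex 485/Em 531 nm) was read after 60 min.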
Potency is the fitted concentration of half-maximal effect.

Sequence of Ubiquitin carboxyl-terminal hydrolase 2 (Homo sapiens) (O75604 whole entry, looked up): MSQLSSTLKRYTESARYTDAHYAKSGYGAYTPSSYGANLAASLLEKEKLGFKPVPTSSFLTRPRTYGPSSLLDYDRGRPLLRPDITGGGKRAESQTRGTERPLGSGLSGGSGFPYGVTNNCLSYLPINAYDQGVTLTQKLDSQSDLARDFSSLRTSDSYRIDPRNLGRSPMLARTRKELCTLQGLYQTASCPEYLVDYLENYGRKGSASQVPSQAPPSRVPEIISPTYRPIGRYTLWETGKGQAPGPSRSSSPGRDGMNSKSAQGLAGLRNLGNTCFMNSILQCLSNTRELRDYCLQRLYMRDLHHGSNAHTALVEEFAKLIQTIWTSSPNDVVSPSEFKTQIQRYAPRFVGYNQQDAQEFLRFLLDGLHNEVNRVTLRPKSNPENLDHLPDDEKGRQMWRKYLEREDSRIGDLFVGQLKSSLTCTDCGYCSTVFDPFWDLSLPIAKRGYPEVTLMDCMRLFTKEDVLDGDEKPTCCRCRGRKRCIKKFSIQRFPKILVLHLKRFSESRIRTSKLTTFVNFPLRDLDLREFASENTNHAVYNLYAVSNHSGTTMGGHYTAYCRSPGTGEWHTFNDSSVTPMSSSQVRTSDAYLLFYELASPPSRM

Compound	activity change, negative = inhibition	Potency
Cc1cc(C)n(C(=O)c2cccc(S(=O)(=O)N3CCCC3)c2)n1	3.82% (inactive)	–
O=C(N/N=C/C=C/c1ccccc1)c1ccncc1	1.99% (inactive)	–
O=C(O)c1cccc(-n2cccc2/C=C2/NC(=O)N(c3ccc(Cl)cc3)C2=O)c1	–	9.27 µM (active)
CN(C)CCCN1C(=O)C(=O)/C(=C(/O)c2ccncc2)C1c1cccnc1 (stereo not given)	-0.824% (inactive)	–
Cn1c(C(=O)NCCCN2CCN(c3ccccc3F)CC2)cc2c(=O)n(C)c3ccccc3c21	-0.517% (inactive)	–
COC(=O)c1[nH]c(=O)c2ccccc2c1OCc1ccccc1	-3.77% (inactive)	–
O=C1CCCc2nc(N3CCN(c4ccccc4)CC3)ncc21	-1.03% (inactive)	–
Cc1ccc(C=Nc2ccccc2C(N)=O)cc1	0.371% (inactive)	–
C=CCn1c(O)c(C(CC)=NCCN2CCOCC2)c(=O)[nH]c1=O	5.16% (inactive)	–
COC(=O)CCC(=O)Nc1sc2c(c1C#N)CCCC2	6.97% (inactive)	–
CCCCC(OC(=O)c1cc2occc2n1C)C(=O)NCC1CCCO1 (stereo not given)	5.21% (inactive)	–
COc1cc(NC(=O)COC(=O)CSc2ccccc2F)c(C)cc1[N+](=O)[O-]	-2.68% (inactive)	–
C#CCOCCOCCOCCNc1nc(N2CCN(C(=O)CCCCCCCCCCNC(=O)[C@H](CCCCN)n3cc(CCO)nn3)CC2)nc(N2CCN(C(=O)CCCCCCCCCCNC(=O)[C@H](CCCCN)n3cc(C[C@@H](C)CC)nn3)CC2)n1	–	8.26 µM (active)
Cc1cc(C)cc(C(=O)Nc2ccc(N3CCCC3)cc2)c1	-18.2% (inactive)	–
C#CCOCCOCCOCCNc1nc(N2CCN(C(=O)CCCCCCCCCCNC(=O)Cn3cc(C[C@@H](C)O)nn3)CC2)nc(N2CCN(C(=O)CCCCCCCCCCNC(=O)[C@@H]([C@H](C)CC)n3cc(CCCCCN)nn3)CC2)n1	–	11.7 µM (active)
